Data published in PubChem BioAssay (EPA / NIEHS).
Active and inactive are the calls of the source. The calls were made as follows: active = hit-call score of the fitted dose curve at least 0.9, where 1 is the maximum; inactive = score below 0.9.

Experiments:
[1] = read-out: Transforming growth factor beta 1 (TGFb1), TGFB1 (gene 7040); experiment: BSK_KF3CT_TGFb1: BioMAP Diversity Plus: KF3CT Assay for Transforming growth factor beta 1 (TGFb1) Biomarker Activity (AID 2283072); conditions: primary human keratinocytes with fibroblasts; actives raise or lower the signal
Method in brief: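 KF3CT co-culture (keratinocytes + fibroblasts), 24 h exposure → TGF-b1 ELISA → bidirectional fit, DMSO = baseline. Parallel SRB total-protein staining (0.1% SRB, 10% TCA fixation, 560 nm) for cytotoxicity.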

[2] = read-out: C-C motif chemokine 2 (Homo sapiens) (UniProt P13500); experiment: BSK_KF3CT_MCP1: BioMAP Diversity Plus: KF3CT Assay for Monocyte Chemoattractant Protein 1 (MCP1/CCL2) Biomarker Activity (AID 2283073); conditions: primary human keratinocytes with fibroblasts; actives raise or lower the signal
Method in brief: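 ELISA read-out of MCP-1, 24 h post-dose, in primary human skin keratinocytes co-cultured with fibroblasts. Parallel SRB staining monitors cytotoxicity; changes fitted both directions relative to DMSO.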

[3] = read-out: Matrix Metallopeptidase 9 (MMP9), MMP9 (gene 4318); experiment: BSK_KF3CT_MMP9: BioMAP Diversity Plus: KF3CT Assay for Matrix Metallopeptidase 9 (MMP9) Biomarker Activity (AID 2283074); conditions: primary human keratinocytes with fibroblasts; actives raise or lower the signal;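 as to AC50: MMP9 protein level quantified by ELISA in the co-culture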
Method in brief: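 Values come from bidirectional fitting relative to DMSO of MMP-9 levels, which were measured by ELISA. Measurements were taken 24 h after chemical dosing of a keratinocyte and foreskin fibroblast co-culture.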

[4] = read-out: urokinase plasminogen activator (uPA), PLAU (gene 5328); experiment: BSK_KF3CT_uPA: BioMAP Diversity Plus: KF3CT Assay for urokinase plasminogen activator (uPA) Biomarker Activity (AID 2283075); conditions: primary human keratinocytes with fibroblasts; actives raise or lower the signal
Method in brief: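 Values derive from bidirectional fitting against DMSO controls. Keratinocyte/foreskin fibroblast co-cultures received chemical; 24 h later uPA was detected by ELISA, with SRB total-protein staining in parallel wells for overt cytotoxicity.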

CD40, CD40 (gene 958) [5] = experiment: BSK_LPS_CD40: BioMAP Diversity Plus: LPS Assay for CD40 Biomarker Activity (AID 2283076); conditions: primary human HUVEC with PBMC; actives raise or lower the signal
Method in brief: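 In the LPS system of human endothelial cells with peripheral blood mononuclear cells, CD40 levels were read by ELISA 24 h post-treatment. Signal changes in either direction were fitted against the DMSO baseline, with parallel SRB protein staining.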

[6] = read-out: E-selectin (Homo sapiens) (UniProt P16581); experiment: BSK_LPS_Eselectin: BioMAP Diversity Plus: LPS Assay for Eselectin Biomarker Activity (AID 2283077); conditions: primary human HUVEC with PBMC; actives raise or lower the signal
Method in brief: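 E-selectin ELISA on LPS-stimulated endothelial cell/PBMC co-cultures, read 24 h post-treatment; gains and losses fitted against DMSO. Parallel SRB staining (0.1% SRB after 10% TCA fixation, 560 nm) flags overt cytotoxicity.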

[7] = read-out: Interleukin-8 (IL8), CXCL8 (gene 3576); experiment: BSK_LPS_IL8: BioMAP Diversity Plus: LPS Assay for Interleukin-8 (IL8) Biomarker Activity (AID 2283078); conditions: primary human HUVEC with PBMC; actives raise or lower the signal
Method in brief: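 ELISA read-out of IL-8 after 24 h chemical treatment of LPS-activated endothelial/PBMC human primary co-cultures. Changes either up or down relative to DMSO; overt cytotoxicity checked by sulforhodamine B staining in parallel wells.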

[8] = BSK_LPS_SRB: Viability Assessment in the BioMAP Diversity Plus: LPS Assay (AID 2283079); conditions: primary human HUVEC with PBMC;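 also: total protein by sulforhodamine B absorbance as a cytotoxicity measure; measured one day after compound addition; fitted in both directions against DMSO so loss or gain of signal counts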
Method in brief: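 SRB viability endpoint: cells fixed with 10% TCA, stained with 0.1% SRB, read at 560 nm, 24 h post-dose. HUVEC/PBMC co-culture; signal change in either direction scored relative to DMSO.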

[9] = read-out: Monocyte Chemoattractant Protein-1 (MCP1), CCL2 (gene 6347); experiment: BSK_LPS_MCP1: BioMAP Diversity Plus: LPS Assay for Monocyte Chemoattractant Protein-1 (MCP1) Biomarker Activity (AID 2283081); conditions: primary human HUVEC with PBMC; actives raise or lower the signal
Method in brief: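 Secreted MCP-1 read by ELISA at 24 h post-dosing in an LPS-activated co-culture of endothelial cells with peripheral blood mononuclear cells. Fits run in both directions, DMSO as baseline; parallel SRB staining tracks overt cytotoxicity.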

[10] = BSK_LPS_PGE2: BioMAP Diversity Plus: LPS Assay for Prostaglandin E2 (PGE2) Biomarker Activity (AID 2283082); conditions: primary human HUVEC with PBMC; actives raise or lower the signal;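 as to AC50: secreted prostaglandin E2 measured by ELISA in LPS-stimulated co-culture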
Method in brief: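 Compounds were added to the LPS co-culture of endothelium and PBMC, and PGE2 was measured by ELISA after 24 h. Responses in either direction were fitted with DMSO as baseline.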

[11] = read-out: Macrophage colony-stimulating factor (MCSF), CSF1 (gene 1435); experiment: BSK_LPS_MCSF: BioMAP Diversity Plus: LPS Assay for Macrophage colony-stimulating factor (MCSF) Biomarker Activity (AID 2283083); conditions: primary human HUVEC with PBMC; actives raise or lower the signal
Method in brief: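 Bidirectional fitting against DMSO was applied to M-CSF levels read by ELISA at 24 h post-dose. The system pairs human umbilical vein endothelium with peripheral blood mononuclear cells; parallel SRB staining tracked cytotoxicity.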

[12] = read-out: Tissue Factor, F3 (gene 2152); experiment: BSK_LPS_TissueFactor: BioMAP Diversity Plus: LPS Assay for Tissue Factor Biomarker Activity (AID 2283084); conditions: primary human HUVEC with PBMC; actives raise or lower the signal
Method in brief: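 Compound was added to an endothelial cell/PBMC co-culture, and after 24 h tissue factor (CD142) was read by ELISA. Gain or loss of signal was fitted against a DMSO baseline, and parallel SRB staining (560 nm) tracked overt cytotoxicity.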

[13] = read-out: Tumor necrosis factor (Homo sapiens) (UniProt P01375); experiment: BSK_LPS_TNFa: BioMAP Diversity Plus: LPS Assay for Tumour Necrosis Factor alpha (TNFa) Biomarker Activity (AID 2283085); conditions: primary human HUVEC with PBMC; actives raise or lower the signal
Method in brief: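 Cells (umbilical vein endothelium plus peripheral blood mononuclear cells) were dosed with chemical, incubated 24 h, then TNFa was quantified by ELISA; values derive from bidirectional fitting with DMSO as baseline.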

[14] = read-out: Vascular cell adhesion molecule 1 (VCAM1), VCAM1 (gene 7412); experiment: BSK_LPS_VCAM1: BioMAP Diversity Plus: LPS Assay for Vascular cell adhesion molecule 1 (VCAM1) Biomarker Activity (AID 2283086); conditions: primary human HUVEC with PBMC; actives raise or lower the signal
Method in brief: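 Cells are dosed in an LPS-stimulated endothelial/mononuclear co-culture and, after 24 h, VCAM-1 is quantified by ELISA. Activity in either direction is fitted relative to the DMSO negative control.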

CD38, CD38 (gene 952) = experiment: BSK_SAg_CD38: BioMAP Diversity Plus: SAg Assay for CD38 Biomarker Activity (AID 2283087); conditions: primary human HUVEC with PBMC; actives raise or lower the signal
Method in brief: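 CD38 quantified by ELISA (fluorescence) in a superantigen-activated endothelial cell–PBMC co-culture at 24 h post-dose. Activity fitted in both directions relative to DMSO; parallel SRB and Alamar Blue cytotoxicity read-outs.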

CD40, CD40 (gene 958) [15] = experiment: BSK_SAg_CD40: BioMAP Diversity Plus: SAg Assay for CD40 Biomarker Activity (AID 2283088); conditions: primary human HUVEC with PBMC; actives raise or lower the signal
Method in brief: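 CD40 is measured by fluorescence ELISA in an endothelial/PBMC primary human co-culture at 24 h post-dose. Fitting is bidirectional, DMSO baseline. Parallel SRB staining (560 nm) flags cytotoxicity.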

CD69, CD69 (gene 969) = experiment: BSK_SAg_CD69: BioMAP Diversity Plus: SAg Assay for CD69 Biomarker Activity (AID 2283089); conditions: primary human HUVEC with PBMC; actives raise or lower the signal
Method in brief: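 ELISA, fluorescence read-out: CD69 on human umbilical vein endothelial cell + PBMC co-culture, 24 h post-dosing. Gain or loss of signal fitted bidirectionally against DMSO baseline.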

[16] = read-out: Monocyte Chemoattractant Protein-1 (MCP1), CCL2 (gene 6347); experiment: BSK_SAg_MCP1: BioMAP Diversity Plus: SAg Assay for Monocyte Chemoattractant Protein-1 (MCP1) Biomarker Activity (AID 2283090); conditions: primary human HUVEC with PBMC; actives raise or lower the signal
Method in brief: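 Values derive from bidirectional fitting of ELISA-measured MCP1 against DMSO controls. Readings were taken 24 h after dosing human vascular endothelial cells co-cultured with peripheral blood mononuclear cells under superantigen stimulation.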

[17] = read-out: E-selectin (Homo sapiens) (UniProt P16581); experiment: BSK_SAg_Eselectin: BioMAP Diversity Plus: SAg Assay for Eselectin Biomarker Activity (AID 2283091); conditions: primary human HUVEC with PBMC; actives raise or lower the signal
Method in brief: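 Cell-surface E-selectin is read by ELISA at 24 h in the SAg co-culture of HUVEC and PBMC. Curves are fitted in both directions relative to DMSO. Parallel SRB total-protein staining tracks overt toxicity.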

[18] = read-out: Interleukin-1 alpha (IL1a), IL1A (gene 3552); experiment: BSK_LPS_IL1a: BioMAP Diversity Plus: LPS Assay for Interleukin-1 alpha (IL1a) Biomarker Activity (AID 2283080); conditions: primary human HUVEC with PBMC; actives raise or lower the signal
Method in brief: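 Readout is IL-1a level by ELISA, 24 h post-dose, fitted as gain or loss relative to DMSO. System: LPS-activated human primary co-culture of vascular endothelium and peripheral blood mononuclear cells, with parallel SRB total-protein cytotoxicity.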

Measured: AC50

Sequence of Tumor necrosis factor (Homo sapiens) (P01375 whole entry, looked up): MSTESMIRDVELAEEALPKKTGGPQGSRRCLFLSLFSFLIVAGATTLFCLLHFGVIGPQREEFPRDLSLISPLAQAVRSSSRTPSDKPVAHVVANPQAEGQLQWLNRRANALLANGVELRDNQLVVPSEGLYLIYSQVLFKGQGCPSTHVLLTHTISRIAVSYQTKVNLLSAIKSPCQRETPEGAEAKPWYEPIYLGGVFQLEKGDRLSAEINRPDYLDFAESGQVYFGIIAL
Sequence of E-selectin (Homo sapiens) (P16581 whole entry, looked up): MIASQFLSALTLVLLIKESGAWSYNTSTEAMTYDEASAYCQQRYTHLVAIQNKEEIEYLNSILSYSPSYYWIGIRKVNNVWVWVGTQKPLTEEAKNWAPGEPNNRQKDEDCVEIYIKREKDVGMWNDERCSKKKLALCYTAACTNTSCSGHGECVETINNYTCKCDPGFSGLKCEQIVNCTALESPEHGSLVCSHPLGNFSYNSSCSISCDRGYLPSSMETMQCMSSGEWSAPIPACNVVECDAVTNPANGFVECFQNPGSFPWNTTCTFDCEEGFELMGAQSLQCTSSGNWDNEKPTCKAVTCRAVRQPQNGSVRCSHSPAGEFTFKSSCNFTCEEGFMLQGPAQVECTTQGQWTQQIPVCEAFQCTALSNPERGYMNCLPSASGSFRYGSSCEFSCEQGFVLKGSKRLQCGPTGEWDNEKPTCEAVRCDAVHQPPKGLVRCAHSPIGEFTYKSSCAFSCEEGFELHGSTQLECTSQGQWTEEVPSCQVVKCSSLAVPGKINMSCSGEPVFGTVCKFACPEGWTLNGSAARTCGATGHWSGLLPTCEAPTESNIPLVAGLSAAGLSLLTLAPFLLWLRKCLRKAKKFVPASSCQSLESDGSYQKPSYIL

C[C@]12CC[C@@H]3c4ccc(O)cc4C[C@@H](CCCCCCCCCS(=O)CCCC(F)(F)C(F)(F)F)[C@H]3[C@@H]1CC[C@@H]2O (stereo partly specified)
active: [17] 3.51 µM
not listed: [18]
inactive: all other assays above

CCOC(=O)C(C)Oc1ccc(Oc2nc3ccc(Cl)cc3o2)cc1 (stereo unspecified)
active: [3] 9.61 µM | [10] 24.3 µM | CD38, CD38 (gene 952) 23.6 µM | CD40, CD40 (gene 958) [15] 12 µM | [16] 20 µM | [17] 20 µM
not listed: [18]
inactive: all other assays above

CCOC(=O)c1ccc(O)cc1
not listed: [8]
inactive: all other assays above

COC(=O)c1c(Cl)nn(C)c1S(=O)(=O)NC(=O)Nc1nc(OC)cc(OC)n1
not listed: [18]
inactive: all other assays above
